Values joined by “and” are separate entries in the source; they are usually repeats but may differ in a detail not shown here. Identical values can stand only once. More than one record can exist for a structure, and the calls need not agree. Active and inactive are the calls of the source. Rule for the calls: active = hit-call score of the fitted dose curve at least 0.9, where 1 is the maximum; inactive = score below 0.9.
Tests used:
[1] = ATG_E_Box_CIS: Attagene CIS-FACTORIAL HepG2 Assay for human Enhancer Box (E-box) (AID 2282936); conditions: HepG2 E-box cis-reporter transcription, actives raise or lower the signal
In short: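 Endogenous transcription factor activity was sensed in human HepG2 liver cells through transfected cis-promoter reporter units. After 24 h of dosing, total RNA was reverse-transcribed and reporter cDNA resolved by capillary electrophoresis.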

[2] = ATG_M_61_CIS: Attagene CIS-FACTORIAL HepG2 Assay for M61 Transcription Factor (Internal Marker) (AID 2282937); conditions: HepG2 Attagene CIS-FACTORIAL M61 internal marker reporter; actives raise or lower the signal
In short: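 Multiplexed reporter mRNA assay, HepG2 human hepatoma cells, 24 h treatment. Signal: FAM-labelled, HpaI-digested RT-PCR fragments by CE. Fit: bidirectional, baseline DMSO.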

[3] = ATG_EGR_CIS: Attagene CIS-FACTORIAL HepG2 Assay for human Early Growth Response 1 (EGR1) (AID 2282938); conditions: HepG2 Attagene CIS-FACTORIAL EGR reporter mRNA; actives raise or lower the signal
In short: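 Multiplexed cis-reporter system in human hepatoma HepG2 cells, transiently transfected. Cells are dosed for 24 h; reporter transcripts are amplified, fluorescently tagged and sized by capillary electrophoresis, with DMSO as negative control.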

[4] = ATG_M_19_CIS: Attagene CIS-FACTORIAL HepG2 Assay for M19 Transcription Factor (Internal Marker) (AID 2282939); conditions: HepG2 Attagene CIS-FACTORIAL M19 internal marker reporter; actives raise or lower the signal
In short: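 HepG2 cells transiently transfected with cis-regulated multiple reporter transcription units were dosed for 24 h; reporter mRNA was quantified by RT-PCR, 6-FAM primer-extension labelling, HpaI digestion and capillary electrophoresis, with bidirectional fitting against DMSO baseline.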

[5] = ATG_ERE_CIS: Attagene CIS-FACTORIAL HepG2 Assay for Estrogen Response Element (ERE) (AID 2282940); conditions: HepG2 ERE cis-reporter, Attagene RNA transcript; actives raise or lower the signal
In short: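 HepG2 cells transiently transfected with cis-promoter-driven multiplexed reporter transcription units report endogenous TF activity. After 24 h compound exposure, reporter mRNA is quantified by RT-PCR with capillary electrophoresis fluorescence; bidirectional fitting versus DMSO baseline.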

[6] = ATG_Ets_CIS: Attagene CIS-FACTORIAL HepG2 Assay for human Erythroblast Transformation Specific (ETS) (AID 2282941); conditions: HepG2 ETS cis-reporter transcription, actives raise or lower the signal
In short: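 Endogenous transcription factor activity read as reporter mRNA via RT-PCR and capillary electrophoresis, with gain or loss fitted bidirectionally against DMSO. Human HepG2 liver cells, transiently transfected CIS reporter constructs, 24 h exposure.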

[7] = target: Hepatocyte nuclear factor 3-beta (Homo sapiens) (UniProt Q9Y261); assay: ATG_FoxA2_CIS: Attagene CIS-FACTORIAL HepG2 Assay for human Forkhead box A2 (FOXA2) (AID 2282942); conditions: HepG2 cis-reporter transcription factor activity, 24 h; actives raise or lower the signal
Chain of Hepatocyte nuclear factor 3-beta (Homo sapiens) (Q9Y261 whole entry, looked up): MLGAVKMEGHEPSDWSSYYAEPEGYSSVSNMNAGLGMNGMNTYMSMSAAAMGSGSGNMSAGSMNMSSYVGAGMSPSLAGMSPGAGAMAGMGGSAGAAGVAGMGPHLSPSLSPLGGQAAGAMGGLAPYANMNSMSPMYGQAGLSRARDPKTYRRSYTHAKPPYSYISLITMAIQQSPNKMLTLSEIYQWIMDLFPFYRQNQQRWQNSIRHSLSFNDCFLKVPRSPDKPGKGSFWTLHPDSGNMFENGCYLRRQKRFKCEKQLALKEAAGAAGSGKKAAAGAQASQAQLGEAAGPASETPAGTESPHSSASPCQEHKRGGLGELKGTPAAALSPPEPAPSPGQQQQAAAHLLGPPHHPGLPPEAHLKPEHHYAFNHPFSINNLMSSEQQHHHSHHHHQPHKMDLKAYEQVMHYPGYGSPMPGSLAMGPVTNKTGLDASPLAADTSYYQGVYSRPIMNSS
In short: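 Multiplexed cis-element reporter assay in transiently transfected HepG2. Twenty-four hours post-dosing, RNA was reverse-transcribed, amplified, FAM-labelled, HpaI-digested and separated by CE. Activity gain or loss relative to DMSO.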

[8] = ATG_FoxO_CIS: Attagene CIS-FACTORIAL HepG2 Assay for human Forkhead box O (FoxO) (AID 2282943); conditions: HepG2 Attagene cis-reporter, FoxO element, mRNA; actives raise or lower the signal
In short: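 24 h chemical exposure, HepG2 with transient cis-MRTU transfection. RNA extraction, oligo(dT) RT, reporter-specific PCR, primer-extension labelling, HpaI digestion, CE fragment analysis; bidirectional fit, DMSO baseline.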

[9] = ATG_GATA_CIS: Attagene CIS-FACTORIAL HepG2 Assay for human GATA Binding Protein (AID 2282944); conditions: HepG2 GATA cis-element reporter, Attagene multiplex mRNA; actives raise or lower the signal
In short: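 HepG2 cells transiently transfected with multiplexed cis-element reporter units reflecting endogenous transcription factor activity; reporter mRNA measured after 24 h dosing by RT-PCR, 6-FAM labeling, HpaI digestion and capillary electrophoresis. Bidirectional fitting versus DMSO baseline.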

[10] = ATG_GLI_CIS: Attagene CIS-FACTORIAL HepG2 Assay for human Zinc Finger Protein GLI1 (AID 2282945); conditions: HepG2, Attagene cis-factorial reporter mRNA, GLI element; actives raise or lower the signal
In short: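 HepG2 cells transiently transfected with cis-promoter multiplexed reporter units report endogenous transcription factor activity. After 24 h chemical exposure, reporter mRNA was quantified by RT-PCR, 6-FAM labelling, HpaI digestion and capillary electrophoresis, with bidirectional fitting against DMSO.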

[11] = target: Bile acid receptor (Homo sapiens) (UniProt Q96RI1); assay: ATG_IR1_CIS: Attagene CIS-FACTORIAL HepG2 Assay for human Nuclear Receptor Subfamily 1 Group H Member 4 (NR1H4), IR1 submotif (AID 2282946); conditions: IR1 reporter transcription, actives raise or lower the signal
Chain of Bile acid receptor (Homo sapiens) (Q96RI1 whole entry, looked up): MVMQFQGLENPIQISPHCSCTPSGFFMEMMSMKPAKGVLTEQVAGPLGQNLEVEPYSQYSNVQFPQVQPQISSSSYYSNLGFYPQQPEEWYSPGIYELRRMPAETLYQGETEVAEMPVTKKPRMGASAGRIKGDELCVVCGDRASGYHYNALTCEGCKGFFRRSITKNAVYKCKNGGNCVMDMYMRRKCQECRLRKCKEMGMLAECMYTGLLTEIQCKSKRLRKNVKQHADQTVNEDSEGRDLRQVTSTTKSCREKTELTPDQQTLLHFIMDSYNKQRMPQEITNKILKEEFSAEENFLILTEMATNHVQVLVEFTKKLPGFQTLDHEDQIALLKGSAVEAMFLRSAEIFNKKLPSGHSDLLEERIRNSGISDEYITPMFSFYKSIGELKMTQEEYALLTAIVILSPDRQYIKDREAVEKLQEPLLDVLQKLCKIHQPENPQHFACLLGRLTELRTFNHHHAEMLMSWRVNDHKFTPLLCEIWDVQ
In short: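 Readout: reporter transcript levels by RT-PCR with fluorescent capillary electrophoresis, from HepG2 cells transiently transfected with multiplexed cis-regulated reporters and dosed 24 h. Gain- or loss-of-signal fitted versus DMSO negative control.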

[12] = ATG_GRE_CIS: Attagene CIS-FACTORIAL HepG2 Assay for human Glucocorticoid Response Elements (GRE) (AID 2282947); conditions: HepG2 GRE cis-reporter, Attagene multiplex mRNA; actives raise or lower the signal
In short: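 Cells (HepG2) bearing transfected cis-promoter reporter transcription units were treated with chemical for 24 hours. Reporter mRNA was measured via RT-PCR with capillary electrophoresis, and activity was fitted in both directions relative to DMSO.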

[13] = ATG_ISRE_CIS: Attagene CIS-FACTORIAL HepG2 Assay for human Interferon Regulatory Factor 1 (IRF1) binding to an Interferon-Stimulated Response Element (ISRE) (AID 2282948); conditions: HepG2 ISRE cis-reporter (Attagene), mRNA transcription readout; actives raise or lower the signal
In short: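 Endogenous transcription factor activity read as reporter transcript abundance via RT-PCR and capillary electrophoresis. HepG2 cells transiently transfected, 24 h chemical exposure. Gain or loss fitted against DMSO baseline.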

[14] = ATG_M_32_CIS: Attagene CIS-FACTORIAL HepG2 Assay for M32 Transcription Factor (Internal Marker) (AID 2282949); conditions: HepG2 Attagene cis-factorial M32 reporter, mRNA; actives raise or lower the signal;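 note: background control marker of the multiplexed CIS panel rather than a real target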
In short: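 HepG2 human liver cells transiently transfected with cis-promoter-driven multiple reporter transcription units, dosed 24 h. Reporter mRNA quantified by RT-PCR, FAM-labelled primer extension, HpaI digest and capillary electrophoresis; bidirectional fit versus DMSO baseline.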

[15] = ATG_M_06_CIS: Attagene CIS-FACTORIAL HepG2 Assay for M06 Transcription Factor (Internal Marker) (AID 2282950); conditions: HepG2 Attagene CIS-FACTORIAL M06 internal marker reporter; actives raise or lower the signal
In short: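 HepG2 cells transiently transfected with cis-regulated multiple reporter transcription units were exposed to chemical for 24 h; reporter mRNA was quantified by RT-PCR, 6-FAM primer labelling, HpaI digestion and capillary electrophoresis, fitted bidirectionally against DMSO.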

[16] = target: Hypoxia-inducible factor 1-alpha (Homo sapiens) (UniProt Q16665); assay: ATG_HIF1a_CIS: Attagene CIS-FACTORIAL HepG2 Assay for human Hypoxia Inducible Factor 1 (HIF1A) (AID 2282951); conditions: HepG2 Attagene cis-factorial HIF1a reporter transcription; actives raise or lower the signal
Chain of Hypoxia-inducible factor 1-alpha (Homo sapiens) (Q16665 whole entry, looked up): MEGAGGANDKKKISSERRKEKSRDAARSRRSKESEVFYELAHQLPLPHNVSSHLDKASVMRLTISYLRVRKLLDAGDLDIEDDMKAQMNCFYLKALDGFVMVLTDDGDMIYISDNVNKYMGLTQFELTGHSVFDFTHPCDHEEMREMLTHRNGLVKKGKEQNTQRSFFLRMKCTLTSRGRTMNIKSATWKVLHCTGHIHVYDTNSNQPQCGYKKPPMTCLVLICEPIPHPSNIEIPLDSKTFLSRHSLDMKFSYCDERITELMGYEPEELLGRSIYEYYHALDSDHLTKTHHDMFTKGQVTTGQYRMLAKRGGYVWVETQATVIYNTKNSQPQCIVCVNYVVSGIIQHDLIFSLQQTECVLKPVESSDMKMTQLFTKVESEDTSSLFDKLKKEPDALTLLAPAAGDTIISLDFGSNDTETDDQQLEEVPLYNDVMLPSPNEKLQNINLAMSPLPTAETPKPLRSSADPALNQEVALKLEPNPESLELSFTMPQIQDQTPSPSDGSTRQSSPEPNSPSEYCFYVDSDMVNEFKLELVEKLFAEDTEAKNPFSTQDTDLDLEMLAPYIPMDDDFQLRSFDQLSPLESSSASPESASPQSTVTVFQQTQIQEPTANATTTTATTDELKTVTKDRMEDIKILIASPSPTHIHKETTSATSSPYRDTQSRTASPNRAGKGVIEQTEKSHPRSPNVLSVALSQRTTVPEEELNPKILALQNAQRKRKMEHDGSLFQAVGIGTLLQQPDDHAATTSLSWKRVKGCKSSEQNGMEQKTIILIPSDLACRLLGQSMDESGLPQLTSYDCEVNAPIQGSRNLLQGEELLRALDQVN
In short: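 Cis-element reporter constructs were transiently transfected into HepG2 cells, which were treated for 24 h; reporter RNA was reverse-transcribed, amplified, labelled and resolved by capillary electrophoresis.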

[17] = target: Hepatocyte nuclear factor 6 (Homo sapiens) (UniProt Q9UBC0); assay: ATG_HNF6_CIS: Attagene CIS-FACTORIAL HepG2 Assay for human Hepatocyte Nuclear Factor 6 (HNF6) (AID 2282952); conditions: HepG2 Attagene cis-factorial HNF6 reporter transcription; actives raise or lower the signal
Chain of Hepatocyte nuclear factor 6 (Homo sapiens) (Q9UBC0 whole entry, looked up): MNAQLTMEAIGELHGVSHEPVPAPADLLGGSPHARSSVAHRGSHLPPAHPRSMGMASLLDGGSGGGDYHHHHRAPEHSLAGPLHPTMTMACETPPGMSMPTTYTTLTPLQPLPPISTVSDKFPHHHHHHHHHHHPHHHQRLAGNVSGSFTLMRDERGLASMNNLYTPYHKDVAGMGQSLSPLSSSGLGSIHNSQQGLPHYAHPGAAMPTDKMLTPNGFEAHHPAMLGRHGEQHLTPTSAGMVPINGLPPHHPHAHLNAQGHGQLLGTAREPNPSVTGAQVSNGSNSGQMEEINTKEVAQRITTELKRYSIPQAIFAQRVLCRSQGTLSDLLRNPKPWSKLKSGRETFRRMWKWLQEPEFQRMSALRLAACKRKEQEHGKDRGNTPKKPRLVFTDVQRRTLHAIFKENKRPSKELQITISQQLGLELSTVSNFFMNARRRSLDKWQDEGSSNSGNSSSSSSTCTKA
In short: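 Activity values derive from bidirectional fitting against DMSO of reporter mRNA levels, measured by capillary electrophoresis of labelled RT-PCR products from HepG2 cells exposed 24 h.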

[18] = target: Heat shock factor protein 1 (Homo sapiens) (UniProt Q00613); assay: ATG_HSE_CIS: Attagene CIS-FACTORIAL HepG2 Assay for human Heat Shock Transcription Factor 1 (HSE) (AID 2282953); conditions: HepG2 HSE cis-reporter, Attagene RNA transcription; actives raise or lower the signal
Chain of Heat shock factor protein 1 (Homo sapiens) (Q00613 whole entry, looked up): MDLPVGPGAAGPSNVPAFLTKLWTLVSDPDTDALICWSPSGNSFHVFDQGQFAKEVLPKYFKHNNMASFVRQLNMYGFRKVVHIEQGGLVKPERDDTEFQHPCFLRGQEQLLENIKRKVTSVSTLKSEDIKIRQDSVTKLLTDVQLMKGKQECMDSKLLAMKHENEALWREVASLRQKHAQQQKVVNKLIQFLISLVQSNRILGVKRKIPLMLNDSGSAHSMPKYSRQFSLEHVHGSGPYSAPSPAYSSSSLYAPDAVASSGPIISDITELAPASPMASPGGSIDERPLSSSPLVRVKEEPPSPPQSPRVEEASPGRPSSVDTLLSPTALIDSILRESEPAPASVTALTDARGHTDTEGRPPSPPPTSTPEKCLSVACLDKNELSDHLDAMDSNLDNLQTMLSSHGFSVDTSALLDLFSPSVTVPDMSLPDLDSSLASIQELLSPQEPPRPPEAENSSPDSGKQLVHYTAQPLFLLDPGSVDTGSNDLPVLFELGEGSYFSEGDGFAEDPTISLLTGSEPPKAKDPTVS
In short: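 HepG2 cells transiently transfected with multiple reporter transcription units under cis-regulatory promoter control, measuring endogenous transcription factor activity. After 24 h chemical exposure, reporter mRNA quantified by RT-PCR, fluorescent labelling, HpaI digestion and capillary electrophoresis; bidirectional fit versus DMSO.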

[19] = ATG_MRE_CIS: Attagene CIS-FACTORIAL HepG2 Assay for human Metal Responsive Element (MRE) (AID 2282954); conditions: HepG2 MRE cis-reporter transcription, Attagene multiplex; actives raise or lower the signal
In short: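 Cells were transfected with cis-promoter reporter transcription units, then dosed for 24 h. RNA was reverse-transcribed, amplified, fluorescently labelled and resolved by capillary electrophoresis, and activity was fitted in both directions relative to DMSO.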

[20] = ATG_PBREM_CIS: Attagene CIS-FACTORIAL HepG2 Assay for human Phenobarbital-responsive Enhancer Module (PBREM) (AID 2282955); conditions: HepG2 PBREM cis-reporter, Attagene multiplexed transcription; actives raise or lower the signal
In short: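 Multiplexed cis-reporter readout in human hepatoma HepG2 cells; PBREM-regulated transcript quantified after 24 h exposure by fluorescent RT-PCR fragment analysis. Signal changes up or down fitted relative to DMSO.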

Measured: AC50

Cc1cc(F)ccc1-c1cc(N2CC[C@@H](O)[C@H]2CO)ncc1N(C)C(=O)C(C)(C)c1cc(C(F)(F)F)cc(C(F)(F)F)c1
inactive: all assays above

CCCCCCCCCCCO
not listed: [9] | [12] | [18]
inactive: all other assays above

C[C@]12CC[C@@H]3c4ccc(O)cc4CC[C@H]3[C@@H]1CC[C@H]2O
inactive: [1] | [2] | [4] | [6] | [7] | [8] | [10] | [12] | [14] | [15] | [17] | [18] | [19] | [20]
active: [1] 19.8 µM | [19] 24.8 µM

CC(C)(c1cc(Br)c(O)c(Br)c1)c1cc(Br)c(O)c(Br)c1
active: [3] 47.1 µM and 37.6 µM | [8] 58 µM | [10] 49.8 µM and 50.8 µM | [11] 16.3 µM | [16] 47.1 µM | [18] 49.8 µM and 49.3 µM | [19] 46.7 µM and 48.6 µM
inactive: [1] | [2] | [4] | [6] | [7] | [8] | [11] | [12] | [14] | [15] | [16] | [17] | [20]

Oc1ccc2ccccc2c1
inactive: [1] | [2] | [3] | [4] | [6] | [7] | [8] | [10] | [12] | [14] | [15] | [16] | [17] | [18] | [19]
active: [1] 8.89 µM

CCCCCc1ccc(N)cc1
inactive: [1] | [2] | [4] | [6] | [7] | [8] | [10] | [14] | [15] | [16] | [17] | [18] | [19] | [20]
active: [1] 5.55 µM and 4.89 µM | [5] 15.1 µM [middle of 4 runs] | [16] 2.57 µM | [19] 46 µM

Oc1ccccc1
not listed: [5] | [12] | [18]
inactive: all other assays above

— PubChem BioAssay (EPA / NIEHS)
